About 83,000 compounds went through this panel and 20% of them were active in at least one assay; those are over-represented in the sample as a whole.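 Results are percent growth after 48 hours of single-concentration exposure. 100 means growth as in untreated cells, lower positive values show inhibition; negative values down to -100 show cell death.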 Values without a mark were called inactive. The source made the active and inactive calls. Rule for the calls: active = growth percent below 10; inactive = the rest.
Tests used:
Assay in all cases: NCI-60 one-dose screen, 48 h (100 = growth as untreated, 0 = no growth, -100 = all killed)
Settings in all cases: 10 µM unless noted
[1] = system: DU-145 prostate
[2] = system: K-562 leukemia
[3] = system: MALME-3M melanoma
[4] = system: MDA-MB-231 breast
[5] = system: RXF 393 renal
[6] = system: SF-268 CNS
[7] = system: SF-295 CNS
[8] = system: SF-539 CNS
[9] = system: UACC-257 melanoma
[10] = system: HCT-15 colon
[11] = system: HT29 colon
[12] = system: SNB-75 CNS
[13] = system: SNB-19 CNS
[14] = system: U251 CNS
[15] = system: PC-3 prostate
[16] = system: SK-MEL-5 melanoma
[17] = system: UACC-62 melanoma
[18] = system: LOX IMVI melanoma
[19] = system: SK-MEL-28 melanoma

Structure (SMILES): c1cc2ccc3cc2cc1CNCCN1CCNCc2ccc4ccc(cc4c2)CNCCN(CCNC3)CCNCc2ccc3ccc(cc3c2)CNCC1
- growth [1]: -10.1% (active)
- growth [2]: 12.6%
- growth [3]: -13% (active)
- growth [4]: -23.7% (active)
- growth [5]: 11.4%
- growth [6]: -13.6% (active)
- growth [7]: 66.8%
- growth [8]: -41% (active)
- growth [9]: 100%
- growth [10]: 94.5%
- growth [11]: 1.47% (active)
- growth [12]: -12.6% (active)
- growth [13]: -7.68% (active)
- growth [14]: -4.66% (active)
- growth [15]: -0.11% (active)
- growth [16]: 88.6%
- growth [17]: 30.1%
- growth [18]: -7.72% (active)
- growth [19]: 62.8%

Structure (SMILES): Nc1cc(N)c(N=Nc2ccc(S(=O)(=O)O)cc2)cc1N=Nc1ccc(-c2ccc(N=Nc3ccc(O)c(C(=O)O)c3)cc2)cc1
- growth [1]: 111%
- growth [2]: 108%
- growth [3]: 93.2%
- growth [4]: 100%
- growth [5]: 124%
- growth [6]: 104%
- growth [7]: 103%
- growth [8]: 100%
- growth [9]: 101%
- growth [10]: 103%
- growth [11]: 103%
- growth [12]: 98.9%
- growth [13]: 95.6%
- growth [14]: 101%
- growth [16]: 101%
- growth [17]: 94.6%
- growth [18]: 100%
- growth [19]: 106%

Structure (SMILES): COc1ccc2c(c1)C(C)Cc1c(ncnc1-n1cnc3ccccc31)N2C (stereo not drawn)
- growth [1]: 23.7%
- growth [2]: 14.2%
- growth [3]: 92.3%
- growth [4]: 12.9%
- growth [5]: 12.8%
- growth [6]: 37.4%
- growth [7]: 13.6%
- growth [8]: 4.91% (active)
- growth [9]: 67.2%
- growth [10]: 16.1%
- growth [11]: -17.8% (active)
- growth [12]: 37.5%
- growth [13]: 33.4%
- growth [14]: 21.4%
- growth [15]: 17.5%
- growth [16]: 11.2%
- growth [17]: 39%
- growth [18]: 26.6%
- growth [19]: 59.5%

Structure (SMILES): Cc1ccc(S(=O)(=O)Nc2ccccc2)cc1N
- growth [1]: 108%
- growth [2]: 78.3%
- growth [3]: 133%
- growth [4]: 83.9%
- growth [5]: 94.5%
- growth [6]: 94.8%
- growth [7]: 119%
- growth [8]: 106%
- growth [9]: 92.3%
- growth [10]: 99.1%
- growth [11]: 107%
- growth [12]: 95%
- growth [13]: 108%
- growth [14]: 101%
- growth [15]: 89.5%
- growth [16]: 88.5%
- growth [17]: 90.8%
- growth [18]: 91.3%
- growth [19]: 100%

Structure (SMILES): Cn1cc(-c2nnc(-c3cn(C)c4ncccc34)s2)c2ccccc21
- growth [1]: 73.6%
- growth [2]: 27.8%
- growth [3]: 29.1%
- growth [4]: 40.2%
- growth [5]: 78.4%
- growth [6]: 72.1%
- growth [7]: 47.7%
- growth [8]: 45.8%
- growth [9]: 96.1%
- growth [10]: 45.1%
- growth [11]: 54.3%
- growth [12]: 49.4%
- growth [13]: 76.6%
- growth [14]: 74.8%
- growth [15]: 53.8%
- growth [16]: 63.7%
- growth [17]: 69.2%
- growth [18]: 86%
- growth [19]: 77.4%

Structure (SMILES): O=S(=O)(NCCNc1nccc(-c2c(-c3cccc(F)c3)nc3occn23)n1)c1ccc(C(F)(F)F)cc1
- growth [1]: 87.9%
- growth [2]: 69.8%
- growth [3]: 86.2%
- growth [4]: 86.9%
- growth [5]: 67.9%
- growth [6]: 70.4%
- growth [7]: 110%
- growth [8]: 109%
- growth [9]: 104%
- growth [10]: 95.5%
- growth [11]: 62.3%
- growth [12]: 59.6%
- growth [13]: 98%
- growth [14]: 92%
- growth [15]: 55.2%
- growth [16]: 92%
- growth [17]: 76.2%
- growth [18]: 95.8%
- growth [19]: 78.7%

Structure (SMILES): O=C(OCc1ccc2c(Cl)cc(Cl)c(O)c2n1)N1CCNCC1
- growth [1]: 47.7%
- growth [2]: 19.1%
- growth [3]: 64.6%
- growth [4]: 54.3%
- growth [5]: 45.4%
- growth [6]: 35%
- growth [7]: 24.2%
- growth [8]: 52.4%
- growth [9]: 40.5%
- growth [10]: 18.5%
- growth [11]: 80.6%
- growth [12]: 48.4%
- growth [13]: 37%
- growth [14]: 16.2%
- growth [15]: 29.8%
- growth [16]: 35.7%
- growth [17]: 24.5%
- growth [18]: 32.7%
- growth [19]: 70.4%

Structure (SMILES): CCN(CC)CCCNCc1cc(-c2ccccc2)nc2ccccc12
- growth [1]: 16.6%
- growth [2]: 24.3%
- growth [3]: 50.7%
- growth [4]: 31.3%
- growth [5]: 77.8%
- growth [6]: 39.8%
- growth [7]: 70.2%
- growth [8]: 32.7%
- growth [9]: 80%
- growth [10]: 15.3%
- growth [11]: 55.1%
- growth [12]: 73.6%
- growth [13]: 82.5%
- growth [14]: 21.5%
- growth [16]: 69.6%
- growth [17]: 95.6%
- growth [18]: 9.8% (active)

Structure (SMILES): COc1ccc(/C=C(/C2=NCCN2)n2ccc3ccccc32)cc1
- growth [1]: 96.2%
- growth [2]: 84.3%
- growth [3]: 87%
- growth [4]: 89.5%
- growth [5]: 77.9%
- growth [6]: 79.3%
- growth [7]: 85.8%
- growth [8]: 92.7%
- growth [9]: 94.3%
- growth [10]: 95.7%
- growth [11]: 89%
- growth [12]: 65%
- growth [13]: 91.6%
- growth [14]: 89%
- growth [15]: 73.4%
- growth [16]: 94.7%
- growth [17]: 86.8%
- growth [18]: 84.7%
- growth [19]: 104%

Structure (SMILES): C=CCCCCOc1ccccc1-c1cnc(OCCCCC=C)n1C
- growth [1]: 92.6%
- growth [2]: 30.5%
- growth [3]: 62.8%
- growth [4]: 66.5%
- growth [5]: 90.5%
- growth [6]: 79.6%
- growth [7]: 70.1%
- growth [8]: 81%
- growth [9]: 66.6%
- growth [10]: 52.2%
- growth [11]: 18.1%
- growth [12]: 81.9%
- growth [13]: 91.1%
- growth [14]: 68.6%
- growth [15]: 73.5%
- growth [16]: 83.7%
- growth [17]: 55.7%
- growth [18]: 69.1%
- growth [19]: 73.4%

Structure (SMILES): CCCCCN(CCCCC)CCCCCCCCN1CCCc2ccccc21
- growth [1]: 101%
- growth [2]: 7.49% (active)
- growth [3]: 99.2%
- growth [4]: 90.9%
- growth [5]: 115%
- growth [6]: 86.9%
- growth [7]: 80.1%
- growth [8]: 107%
- growth [9]: 95.2%
- growth [10]: 89.7%
- growth [11]: 25.6%
- growth [12]: 76.6%
- growth [13]: 102%
- growth [14]: 101%
- growth [15]: 79.5%
- growth [16]: 100%
- growth [17]: 101%
- growth [18]: 61.4%
- growth [19]: 105%

Structure (SMILES): COc1ccc(C(=O)/C=C/c2ccccn2)c(O)c1
- growth [1]: 45.1%
- growth [2]: 41.9%
- growth [3]: 88.2%
- growth [4]: 82.4%
- growth [5]: 56.2%
- growth [6]: 90.5%
- growth [7]: 97.1%
- growth [8]: 49.4%
- growth [9]: 100%
- growth [10]: 39.7%
- growth [11]: 72.2%
- growth [12]: 78.1%
- growth [13]: 73.1%
- growth [14]: 87.5%
- growth [15]: 95.5%
- growth [16]: 95%
- growth [17]: 90.8%
- growth [18]: -54.9% (active)
- growth [19]: 90.7%

Structure (SMILES): COc1cc(NN=C(c2ccc(O)cc2)c2ccc(O)cc2)c([N+](=O)[O-])cc1[N+](=O)[O-]
- growth [1]: 90.5%
- growth [2]: 109%
- growth [3]: 120%
- growth [4]: 91.9%
- growth [5]: -34.4% (active)
- growth [6]: 72.3%
- growth [7]: 112%
- growth [8]: 5.64% (active)
- growth [9]: -14.4% (active)
- growth [10]: 35%
- growth [11]: 98.1%
- growth [12]: 98.4%
- growth [13]: -4.74% (active)
- growth [14]: 40.5%
- growth [16]: 14.3%
- growth [17]: 73.9%
- growth [18]: 34.4%
- growth [19]: 81%

Structure (SMILES): Cc1ccc(-c2cn(C/C=C3\C=CN(S(=O)(=O)c4ccccc4)CC3)nn2)cc1
- growth [1]: 118%
- growth [2]: 89.5%
- growth [3]: 104%
- growth [4]: 97.5%
- growth [5]: 123%
- growth [6]: 99.3%
- growth [7]: 99.3%
- growth [8]: 100%
- growth [9]: 106%
- growth [10]: 95.6%
- growth [11]: 124%
- growth [12]: 82.1%
- growth [13]: 93%
- growth [14]: 108%
- growth [15]: 97.1%
- growth [16]: 97%
- growth [17]: 64%
- growth [18]: 97.8%
- growth [19]: 101%

Structure (SMILES): CCOc1ccccc1/C=N\Nc1ccc(S(=O)(=O)c2ccc(N/N=C/c3ccccc3OCC)cc2)cc1
- growth [1]: 109%
- growth [2]: 87.9%
- growth [3]: 98%
- growth [4]: 87.8%
- growth [5]: 112%
- growth [6]: 88.3%
- growth [7]: 92.9%
- growth [8]: 90.8%
- growth [9]: 100%
- growth [10]: 82.9%
- growth [11]: 108%
- growth [12]: 80.8%
- growth [13]: 93.5%
- growth [14]: 94.8%
- growth [15]: 87%
- growth [16]: 100%
- growth [17]: 85%
- growth [18]: 92.5%
- growth [19]: 100%

Structure (SMILES): Nc1nc(N)c2c(n1)NC(c1ccc(F)cc1)C1CCc3ccccc3C1=N2 (stereo not drawn)
- growth [1]: 62.1%
- growth [2]: 21.4%
- growth [3]: 17.2%
- growth [4]: 80.8%
- growth [5]: 83.1%
- growth [6]: 76.1%
- growth [7]: 34.2%
- growth [8]: 56.8%
- growth [9]: 45.6%
- growth [10]: 49.6%
- growth [11]: 27.9%
- growth [12]: 63.1%
- growth [13]: 70.7%
- growth [14]: 41.8%
- growth [16]: 1.07% (active)
- growth [17]: 47.5%
- growth [18]: 52.8%
- growth [19]: 93.4%

Structure (SMILES): CC1(C)S[C@@H]2[C@H](NC(=O)[C@H](C(=O)O)c3cccs3)C(=O)N2[C@H]1C(=O)O
- growth [1]: 123%
- growth [2]: 105%
- growth [3]: 103%
- growth [4]: 126%
- growth [5]: 116%
- growth [6]: 110%
- growth [7]: 98.4%
- growth [8]: 100%
- growth [9]: 96.2%
- growth [10]: 98.7%
- growth [11]: 102%
- growth [12]: 104%
- growth [13]: 105%
- growth [14]: 94.4%
- growth [15]: 99.2%
- growth [16]: 106%
- growth [17]: 102%
- growth [18]: 99.4%
- growth [19]: 116%

Reference: PubChem BioAssay (NCI)
